An excerpt weighted towards active compounds, which were near 5.7% of everything screened.
D3 antag – qHTS of D3 Dopamine Receptor Antagonist: qHTS; D3R cells, DiscoveRx beta-arrestin luminescence, antagonist mode; active compounds read low; max response, negative = inhibition, %; 2.5% of 360,000 active; AID 652054, 2013; in the data active = max response below about -50%; inconclusive = no clear call, values can overlap the other calls
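Cells plated overnight at 1500 cells/well, then exposed to library compounds with dopamine controls for 90 minutes at 37 degrees C. DiscoveRx reagent added for 30–60 minutes at room temperature; luminescence read, quantitative HTS format.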
GLP1R inv ag – qHTS of GLP-1 Receptor Inverse Agonists (Inhibition Mode); HEK293 GLP-1R CRE-luciferase, luminescence, 24 h; GLP-1R form is constitutively active; Potency, µM (series often up to 38.3 µM), actives largely listed as inhibitors; 1.6% of 410,000 active; AID 624417, 2012; also: nearly all actives have a fitted effect of over 55% in size
Target sequence (P43220 whole entry, looked up): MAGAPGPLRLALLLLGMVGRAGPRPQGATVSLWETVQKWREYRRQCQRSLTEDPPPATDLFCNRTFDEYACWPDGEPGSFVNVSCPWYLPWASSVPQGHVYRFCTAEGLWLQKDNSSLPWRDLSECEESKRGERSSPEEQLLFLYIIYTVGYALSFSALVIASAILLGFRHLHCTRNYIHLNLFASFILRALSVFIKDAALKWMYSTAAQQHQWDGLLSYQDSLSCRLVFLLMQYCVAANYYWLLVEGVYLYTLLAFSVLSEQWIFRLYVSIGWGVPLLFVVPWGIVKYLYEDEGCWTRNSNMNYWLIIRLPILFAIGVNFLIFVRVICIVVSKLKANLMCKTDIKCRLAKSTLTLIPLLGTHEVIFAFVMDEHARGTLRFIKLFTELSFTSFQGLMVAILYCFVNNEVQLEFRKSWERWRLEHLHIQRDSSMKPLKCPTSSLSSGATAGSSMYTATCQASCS
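Assay principle: reduced luminescence from a cAMP-responsive reporter in HEK293 cells co-expressing a constitutively active GLP-1R. Conditions: 24 hr compound incubation, 37 deg C, 5% CO2.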
ClpP mod – qHTS Assay for Activators of ClpP | ATP-dependent Clp protease proteolytic subunit (Bacillus subtilis (strain 168)), P80244 | purified B. subtilis ClpP, FRET peptide cleavage, 20 min | Potency, µM (highest dose often 57.5 µM) | 1.9% of 340,000 active | AID 651965, 2013; active = well fitted falling curve with a large enough effect; inconclusive = small, poorly fitted or top-dose-only effect; inactive = no such curve, though single readings can be large or run the other way; also: the source files actives as falling curves though it sought activators and does not explain the sign; nearly all actives have a fitted effect of over 65% in size
Target sequence (P80244 whole entry, looked up): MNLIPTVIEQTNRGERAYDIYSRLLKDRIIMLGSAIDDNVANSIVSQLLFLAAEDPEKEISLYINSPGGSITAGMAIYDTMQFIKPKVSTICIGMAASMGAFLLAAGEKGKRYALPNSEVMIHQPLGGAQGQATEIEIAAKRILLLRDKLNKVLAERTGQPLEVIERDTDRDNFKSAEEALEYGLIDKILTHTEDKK
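Purified B. subtilis ClpP, 10 microg/mL final in Tris/HCl pH8 with KCl, BSA, glycerol and Tween-20, cleaved an Abz/nitrotyrosine-quenched decapeptide. Fluorescence (ex 320, em 430) was read at 0 and 20 min at room temperature. Delta was normalized to 5.8 microM ADEP and DMSO/no-enzyme controls.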
GLP1R cytotox – qHTS of GLP-1 Receptor Inverse Agonists: Cytotox Screen. HEK293 cAMP-luciferase reporter cells, luminescence, 24 h. Potency, µM (titrated, usually from 38.3 µM), most hits filed as inhibitors. 0.13% of 410,000 active. AID 624418, 2012;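 also: loss of luciferase light is scored as toxicity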
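1536-well qHTS counterscreen of the MLSMR; 200 cells/uL, 12 h pre-incubation, 23 nL cpd, 24 h at 37 deg C 5% CO2, luciferase detection reagent, 12 min RT, luminescence. Inhibition = undesired.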
DRD3 agonist – qHTS of D3 Dopamine Receptor Agonist: qHTS | D3R DiscoveRx beta-arrestin cells, luminescence, 90 min | 0.58% of 410,000 active | AID 652048, 2013 | max activation, % | D(3) dopamine receptor (Homo sapiens), P35462; in the data active = max activation above about 30%
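Cells at 1500/well, incubated overnight, then treated with pinned compounds (dopamine as control) for 90 min at 37 degrees C. DiscoveRx reagent added for 30 - 60 minutes at room temperature; luminescence read.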
GLP1R ag – qHTS of GLP-1 Receptor Agonists; Potency, µM (top dose mostly 45.6 µM), actives largely listed as activators; Glucagon-like peptide 1 receptor (Homo sapiens), P43220; 0.007% of 380,000 active; HEK293 GLP-1R CRE-luciferase, luminescence, 4-6 h; cells express a hypersensitive GLP-1R form
Each line names hits and unclear results; the compound was inactive in the other large screens. Unless noted, calls follow the shape of the dose curve; as a rule, active = well fitted curve in the direction sought with a large enough effect; inconclusive = small, poorly fitted or top-dose-only effect, or another doubt; inactive = no such curve, though single readings can be large; an effect the other way counts as inactive or inconclusive.

O=C(NCCC1=CCCCC1)C(=O)NCC(c1ccco1)N1CCN(c2ccc(F)cc2)CC1 (configuration not stated)	D3 antag -66.5
COc1cc(NC(=O)c2ccno2)cc(C(=O)Nc2cccc(C(F)(F)F)c2)c1	GLP1R inv ag inconclusive
N#CC1=C(N)N(c2ccccc2)C(c2ccco2)C1(C#N)C#N (configuration not stated)	ClpP mod 14µM
O=S(Cc1ccc(Cl)cc1)c1ccccc1 (configuration not stated)	DRD3 agonist 66 (no result: ClpP mod)
Cc1cc(NC(=O)COC(=O)c2ccccc2NCCO)no1	ClpP mod 15.8µM
Cc1cc(C)c2c(n1)sc1c(O)cc(=O)[nH]c12	ClpP mod 32µM
Cc1ccccc1CNC(=O)c1ccccc1N	ClpP mod 10µM, DRD3 agonist 30
Cc1ccc(/C(O)=C2/C(=O)C(=O)OC2c2ccc(Cl)cc2)cc1 (configuration not stated)	GLP1R inv ag inconclusive
O=C(Cn1c(=O)n(-c2ccc(Cl)cc2)c(=O)c2sc3ccccc3c21)NC1CCCC1	ClpP mod inconclusive (no result: D3 antag)
Cn1nc(C(=O)Nc2cccc(C(F)(F)F)c2)c2c1-c1ccccc1S(=O)(=O)C2	none (no result: D3 antag, GLP1R ag)
Cc1ccc(S(=O)(=O)c2c(C)nn(C(C)(C)C)c2OC(=O)C2CCCC2)cc1	GLP1R inv ag inconclusive, GLP1R cytotox inconclusive
CC(=O)N1CCc2cc(S(=O)(=O)NC(Cc3ccccc3)C(=O)Nc3cc(C)ccn3)ccc21 (configuration not stated)	D3 antag -70.6
CN1CCc2c(sc3c2C(=O)NC(c2ccccn2)N3)C1 (configuration not stated)	ClpP mod 16µM
Nc1ccc[n+](CC(=O)c2ccc(F)cc2)c1	none (no result: D3 antag, GLP1R inv ag, GLP1R cytotox, DRD3 agonist, GLP1R ag)
CC(C)(C)OC(=O)N1CCC(c2c(C(=O)N3CCCCC3)cnn2-c2cccc(F)c2)CC1	none (no result: D3 antag, GLP1R ag)
CC1(C)CC(NC(=O)C(C)(C)Oc2ccc(Cl)cc2)CC(C)(C)N1	GLP1R inv ag inconclusive
Cc1cc(C)c2nc(N3C(=O)C(O)=C(C(=O)c4ccco4)C3c3ccco3)sc2c1 (configuration not stated)	DRD3 agonist 31
Cc1oc(-c2cccc(Cl)c2)nc1CSCC(=O)NCc1ccccc1Cl	GLP1R inv ag inconclusive (no result: D3 antag, GLP1R ag)
c1ncc2snnc2n1	none (no result: D3 antag, GLP1R inv ag, GLP1R cytotox, DRD3 agonist, GLP1R ag)
Cc1ccc(CNC(=O)c2cc(=O)c3cc(C)cc(C)c3o2)cc1	none (no result: D3 antag, GLP1R ag)
Cc1ccc(-c2c(C(=O)N3CCN(c4cccc(C)c4C)CC3)oc(=O)c3ccccc23)cc1	none (no result: D3 antag)
O=C(Nc1nc(-c2ccccc2)cs1)c1cccc([N+](=O)[O-])c1	D3 antag -69, GLP1R inv ag inconclusive
CCOC(=O)C1(C)CCN1C(=O)c1ccc(C)cc1 (configuration not stated)	none
O=C(CCNS(=O)(=O)c1ccc(Br)s1)NC1CCCC1	D3 antag -103, GLP1R inv ag inconclusive
O=C1NC[C@H](c2ccccc2)N(CCCCC2CCCCC2)C1=O	D3 antag -58
CC(C)c1nc2sc3c(=O)[nH]cnc3c2c2c1CCC2	DRD3 agonist 52.0
C[C@@H]1CN([C@H](C)CO)C(=O)CCCn2nncc2CO[C@H]1CN(C)Cc1ccc2c(c1)OCO2	none
COc1cc2c3nnc(-c4ccc(F)cc4)c-3cn(Cc3ccc(C)cc3)c2cc1OC	ClpP mod 20µM
O=C(C[N+]12CCCc3cccc(c31)CCC2)c1ccc2ccc3cccc4ccc1c2c34	none (no result: D3 antag, GLP1R inv ag, GLP1R cytotox, DRD3 agonist, GLP1R ag)
Cc1oc(-c2cc(F)ccc2F)nc1CN1CCCN(C(=O)c2ccco2)CC1	D3 antag -81, GLP1R inv ag inconclusive (no result: ClpP mod)
CC1=NN(/C(=N\c2nnc(C)s2)Nc2ccccc2)[C@H](c2cccc3ccccc23)S1	D3 antag inconclusive
CS(=O)(=O)c1ccc(C(=O)NC2CCOC2=O)cc1 (configuration not stated)	DRD3 agonist 32.0
CSc1nc2nccc(-c3ccc(Oc4ccccc4)cc3)n2n1	GLP1R inv ag inconclusive, ClpP mod 28µM
O=C(CC1NCCc2ccccc21)Nc1ccc(Cl)cc1 (configuration not stated)	D3 antag -87, GLP1R inv ag inconclusive (no result: ClpP mod)
O=C(CC1NCCN(Cc2ccccc2)C1=O)Nc1ccc(Cl)cc1 (configuration not stated)	none (no result: ClpP mod)
CCC(=O)N1CCc2cc(S(=O)(=O)NC(Cc3ccccc3)C(=O)NCc3ccc(F)cc3)ccc21 (configuration not stated)	none (no result: D3 antag, GLP1R ag)
CC(C)C[C@H]1CN(CCCC[C@@H]2CNC(=O)C(=O)N2CC2CCCCC2)C(=O)C(=O)N1Cc1ccccc1	none
COc1cc(CN2CCN(C(c3ccccc3)c3ccccc3)CC2)cc(OC)c1OC	D3 antag -85, GLP1R inv ag inconclusive
O=C1Nc2ccccc2-n2nnnc2C1N1CCN(c2ccc(C(F)(F)F)cc2[N+](=O)[O-])CC1 (configuration not stated)	D3 antag inconclusive, GLP1R inv ag inconclusive (no result: GLP1R ag)
COc1ccc(Br)cc1CNC(=O)c1cnc2sc(N3CCCC3)nn2c1=O	ClpP mod inconclusive (no result: D3 antag, GLP1R ag)
c1ccc(COc2ccc(OCCCCN3CCCCC3)cc2)cc1	D3 antag -72, GLP1R inv ag inconclusive
CCSc1nnc(NC(=O)c2ccc3ccccc3n2)s1	GLP1R inv ag 5µM, GLP1R cytotox inconclusive
COc1ccccc1Nc1nc(N)nc(CCl)n1	GLP1R cytotox inconclusive (no result: ClpP mod)
Cc1ccc(N(C)S(=O)(=O)c2ccc3[nH]cc(C(=O)NCCCN4CCOCC4)c(=O)c3c2)cc1C	GLP1R inv ag inconclusive
CC(=O)Nc1cccc(NC(=O)CSc2cn(CC(=O)N(C(C)C)C(C)C)c3ccccc23)c1	none (no result: D3 antag, GLP1R ag)
C=C1C=C(C(F)F)n2ncc(C(=O)Nc3cccc(CC)c3)c2N1	none (no result: D3 antag, GLP1R inv ag, GLP1R cytotox, DRD3 agonist, GLP1R ag)
CSc1nc2ccc(Cl)cc2[nH]1	none
CC1CCN(C(=O)COC(=O)c2cc(Cl)cc(Cl)c2N)CC1	ClpP mod 28.2µM
COc1ccc(CC(C)N2CCN(Cc3ccccc3)CC2)c(OC)c1 (configuration not stated)	D3 antag -84.2
CN(CCc1ccccc1)C1CCCN(S(=O)(=O)c2cccc(F)c2)C1 (configuration not stated)	D3 antag -63, GLP1R inv ag inconclusive (no result: ClpP mod)
Clc1ccc2c(NCCNC3CCCCC3)ccnc2c1	D3 antag -98, GLP1R inv ag inconclusive, GLP1R cytotox inconclusive (no result: ClpP mod)
CCCn1c(C)cc(C(=O)COc2ccc(C)nc2[N+](=O)[O-])c1C	none
CCOC(=O)c1c(/N=C/N(C)C)sc(/C=N/Nc2ccccc2)c1-c1ccc(Cl)cc1	GLP1R inv ag 10µM
Cc1cc(C)nc(Sc2ccc(/C=C(\C#N)C(N)=O)o2)n1	ClpP mod 28µM

Screens from PubChem.
